Data on 26 molecules can be found in PubChem BioAssay (Tox21).

Assay [1] is described as follows: qHTS assay to test for compound auto fluorescence at 535 nm (green) in HEK293 cells (AID 720680). On the technique in general: qHTS replaces the single test concentration by a dilution series.
The nature of assay [2]: qHTS assay to test for compound auto fluorescence at 460 nm (blue) in HEK293 cell free culture (AID 720681). The method in brief: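 Test compounds were pinned into cell-free culture medium (DMEM with 10% FBS) and fluorescence was read directly at Ex/Em 405/460 nm. Signals were expressed as fluorescence equivalents of triamterene, with DMSO vehicle as control.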
Assay [3] in a line: qHTS assay to test for compound auto fluorescence at 535 nm (green) in HEK293 cell free culture (AID 720682). The method in brief: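 Green-label autofluorescence (485 nm excitation, 535 nm emission) measured on compound added to cell-free culture medium (DMEM, 10% FBS). Output is expressed relative to fluorescein.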
Assay [4] in a line: qHTS assay to test for compound auto fluorescence at 590 nm (red) in HEK293 cell free culture (AID 720683). The method in brief: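 Tox21 10K library compounds were pinned into cell-free DMEM with 10% FBS and fluorescence was read at excitation 540 nm. Activity is expressed as Rose Bengal sodium equivalency.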
Assay [5] in a line: qHTS assay to test for compound auto fluorescence at 590 nm (red) in HepG2 cell free culture (AID 720684). The method in brief: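 Red fluorescence (540 nm excitation, 590 nm emission) was measured after compound transfer into cell-free MEM supplemented with 10% FBS. Values are equivalencies against Rose Bengal sodium.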
Assay [6] can be described thus: qHTS assay to test for compound auto fluorescence at 460 nm (blue) in HepG2 cell free culture (AID 720685). An outline of the steps: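 Compound (23 nL) or DMSO pinned into cell-free MEM with 10% FBS; blue fluorescence read at 405/460 nm excitation/emission, expressed as auto-fluorescence equivalency to triamterene.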
A short description of assay [7]: qHTS assay to test for compound auto fluorescence at 535 nm (green) in HepG2 cell free culture (AID 720686).
The nature of assay [8]: qHTS assay to test for compound auto fluorescence at 460 nm (blue) in HepG2 cells (AID 720687). The method in brief: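 Cells (2,000/well in MEM with 10% FBS) attached overnight at 37 C, then were exposed to compound or DMSO for 1 hr at 37 C, 5% CO2. Fluorescence read at Ex/Em 405/460 nm, expressed as triamterene-equivalent signal.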
The target of assay [9] is Glucocorticoid receptor (Homo sapiens) (UniProt P04150). Description: qHTS assay to identify small molecule agonists of the glucocorticoid receptor (GR) signaling pathway (AID 720691; active = well fitted activation curve with a large enough effect in the signal ratio in the repeat runs, not every such curve was filed as active; the % refers to the signal ratio). The method in brief: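 Reporter read-out: fluorescence intensity following 2 h room-temperature LiveBLAzer B/G FRET substrate loading. Prior step: GR-bla HeLa cells held 4 h, then treated 18 h at 37 C.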
Chain of Glucocorticoid receptor (Homo sapiens) (P04150 whole entry, looked up): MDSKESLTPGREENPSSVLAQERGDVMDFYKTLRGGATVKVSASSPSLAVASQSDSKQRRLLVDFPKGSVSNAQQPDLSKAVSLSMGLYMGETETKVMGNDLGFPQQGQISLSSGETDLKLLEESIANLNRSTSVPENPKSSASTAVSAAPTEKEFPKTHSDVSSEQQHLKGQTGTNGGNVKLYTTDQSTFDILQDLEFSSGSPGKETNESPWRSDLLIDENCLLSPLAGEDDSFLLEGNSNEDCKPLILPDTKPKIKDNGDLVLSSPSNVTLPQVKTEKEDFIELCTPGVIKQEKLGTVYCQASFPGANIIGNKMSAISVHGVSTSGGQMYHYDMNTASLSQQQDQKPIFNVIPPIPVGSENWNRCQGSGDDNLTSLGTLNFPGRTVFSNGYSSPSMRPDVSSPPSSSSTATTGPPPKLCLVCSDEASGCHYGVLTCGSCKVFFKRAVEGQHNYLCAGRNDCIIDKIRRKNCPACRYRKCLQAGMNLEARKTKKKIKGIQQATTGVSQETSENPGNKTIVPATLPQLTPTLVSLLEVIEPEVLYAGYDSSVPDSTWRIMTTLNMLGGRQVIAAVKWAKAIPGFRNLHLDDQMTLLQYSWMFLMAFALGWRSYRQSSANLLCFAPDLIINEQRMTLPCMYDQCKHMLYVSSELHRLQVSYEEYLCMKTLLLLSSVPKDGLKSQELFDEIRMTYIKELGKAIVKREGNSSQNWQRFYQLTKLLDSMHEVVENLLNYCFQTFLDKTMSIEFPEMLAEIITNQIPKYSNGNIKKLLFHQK

Assay [10] has the same target. Description: qHTS assay to identify small molecule antagonists of the glucocorticoid receptor (GR) signaling pathway (AID 720692; active = well fitted inhibition curve with a large enough effect in the signal ratio in the repeat runs, not every such curve was filed as active; the % refers to the signal ratio; also: potency is read from the fitted curve at half-maximal effect). The method in brief: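 Dexamethasone (5 nM final) stimulated a stably integrated GRE-beta-lactamase reporter in HeLa cells during 18 h co-incubation with compounds; signal was quantified as fluorescence intensity of B/G FRET substrate after 2 h.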

Several values for one entry are separate records, joined by “and”; a condition that tells them apart may be missing. Identical values can stand only once. Results filed as inconclusive are left out. Activity calls are given as the source filed them. Unless noted, calls follow the shape of the dose curve; as a rule, active = well fitted curve in the direction sought with a large enough effect in the repeat runs; inconclusive = weak or mixed curves; inactive = flat fitted curve, though single readings scatter.

Regarding `CCOS(=O)(=O)OCC`, the molecule was called inactive in assay [1], in assay [3], in assay [4], in assay [5], in assay [7] and in [9]. Further, the Potency result in assay [2], in assay [6], in assay [8] and in [10] was “inactive” in each case.

For `COP(=S)(OC)Oc1ccc(S(=O)(=O)N(C)C)cc1`, the outcome in assay [1], in assay [3], in [4], in assay [5], in assay [7] and in assay [9] was inactive. The Potency result in [2], in assay [6] and in assay [8] was “inactive” throughout.

Take `CNC(=O)Oc1cccc2c1OC(C)(C)C2`: the result in assay [1], in assay [3], in assay [4], in assay [5], in [7] and in [9] was inactive. The Potency result in [2], in assay [6] and in [8] was “inactive” each time.

Turning to `CCNCC`, the molecule was called inactive in [1], in [3], in assay [4], in [5], in [7] and in assay [9]. The Potency result in [2], in assay [6], in assay [8] and in assay [10] was “inactive” each time.

Regarding `C[C@]12CC[C@H]3[C@@H](CCC4=CC(=O)CC[C@@H]43)[C@@H]1CC[C@@H]2O`, the call in assay [1], in assay [3], in assay [4], in assay [5] and in assay [7] was inactive. In addition, the Potency result in [2], in assay [6] and in [8] was “inactive” throughout. Also, the Potency in assay [10] is 3.01 µM (active) and 4.25 µM (active) and 6.85 µM (active).

Regarding `CN(C)c1ccccc1`, the outcome in assay [1], in assay [3], in assay [4], in [5], in assay [7] and in [9] was inactive. Further, the Potency entry in assay [2], in assay [6] and in assay [8] was “inactive” throughout.

Take `CCC1(c2ccc(N)cc2)CCC(=O)NC1=O` (stereo not given): the call in [1], in [3], in [4], in assay [5], in assay [7] and in assay [9] was inactive. Moreover, the Potency result in [2], in [6], in assay [8] and in assay [10] was “inactive” in each case.

In the case of `CCCCSP(=O)(SCCCC)SCCCC`, the outcome in [1], in [3], in assay [4], in assay [5], in [7] and in assay [9] was inactive. Besides, the Potency entry in assay [2], in assay [6] and in assay [8] was “inactive” in each case.

With `CCCCCCCCCCCCCl`, the call in assay [1], in assay [3], in assay [4], in [5], in assay [7] and in assay [9] was inactive. The Potency result in assay [2], in assay [6], in assay [8] and in [10] was “inactive” in each case.

On to `CCNc1nc(Cl)nc(NC(C)(C)C#N)n1`, for which the call in assay [1], in [3], in [4], in assay [5], in [7] and in [9] was inactive. Also, the Potency entry in [2], in assay [6], in assay [8] and in [10] was “inactive” in each case.

Regarding `COP(=O)(NC(C)=O)SC` (stereo not given), the molecule was classed as inactive in assay [1], in assay [3], in [4], in [5], in [7] and in assay [9]. Besides, the Potency result in assay [2], in [6], in [8] and in [10] was “inactive” in each case.

As to `C=CC(Cl)CCl` (stereo not given), the result in assay [1], in [3], in [4], in [5], in assay [7] and in assay [9] was inactive. The Potency result in assay [2], in [6], in [8] and in [10] was “inactive” in each case.

For `CCC/C=N/O`, the molecule was called inactive in [1], in [3], in assay [4], in [5], in [7] and in [9]. Besides, the Potency result in [2], in assay [6] and in assay [8] was “inactive” throughout.

Consider `CC(C)(c1ccc(OCC2CO2)cc1)c1ccc(OCC2CO2)cc1` (stereo not given), for which the outcome in assay [1], in assay [3], in [4], in assay [5], in [7] and in assay [9] was inactive. In addition, the Potency entry in [2], in assay [6] and in [8] was “inactive” in each case.

As to `C[C@]12CCC(=O)C=C1CC[C@@H]1[C@@H]2CC[C@@]2(C)[C@H]1CC[C@]2(C)O`, the molecule was called inactive in [1], in assay [3], in [4], in assay [5], in assay [7] and in assay [9]. Moreover, the Potency entry in assay [2], in [6] and in [8] was “inactive” throughout.

For the molecule `CCCCC(C#N)(Cn1cncn1)c1ccc(Cl)cc1` (stereo not given), the molecule was classed as inactive in [1], in [3], in [4], in assay [5], in [7] and in assay [9]. Moreover, the Potency entry in assay [2], in assay [6], in assay [8] and in assay [10] was “inactive” each time.

For the molecule `O=NN(c1ccccc1)c1ccccc1`, the call in assay [1], in [3], in [4], in assay [5], in assay [7] and in assay [9] was inactive. The Potency entry in [2], in assay [6] and in assay [8] was “inactive” each time.

For `O=P(OCCCl)(OCCCl)OCCCl`, the molecule was called inactive in assay [1], in assay [3], in assay [4], in [5], in [7] and in [9]. The Potency entry in assay [2], in [6], in assay [8] and in assay [10] was “inactive” in each case.

In the case of `CCOP(=O)(OCC)OCC`, the molecule was classed as inactive in [1], in assay [3], in [4], in assay [5], in assay [7] and in [9]. Also, the Potency result in assay [2], in assay [6], in assay [8] and in assay [10] was “inactive” each time.

Regarding `CNC(=S)S`, the result in assay [1], in assay [3], in assay [4], in [5], in assay [7] and in assay [9] was inactive. Besides, the Potency entry in [2], in assay [6], in [8] and in assay [10] was “inactive” each time.

Turning to `CC(C)CON=O`, the molecule was called inactive in assay [1], in assay [3], in [4], in [5], in assay [7] and in assay [9]. For the same molecule, the Potency result in assay [2], in assay [6] and in assay [8] was “inactive” throughout.

In the case of `OC(c1ccc(Cl)cc1)(c1cncnc1)c1ccccc1Cl` (stereo not given), the result in [1], in [3], in assay [4], in assay [5], in assay [7] and in assay [9] was inactive. For the same molecule, the Potency result in [2], in [6] and in assay [8] was “inactive” throughout. The Potency in [10] was 49 µM (active).

In the case of `Nc1ncn[nH]1`, the call in [1], in [3], in assay [4], in assay [5], in assay [7] and in [9] was inactive. Further, the Potency result in assay [2], in [6], in assay [8] and in assay [10] was “inactive” in each case.

Regarding `N#CC(c1ccccc1)c1ccccc1`, the molecule was classed as inactive in assay [1], in assay [3], in [4], in assay [5], in assay [7] and in assay [9]. Further, the Potency result in assay [2], in [6], in assay [8] and in [10] was “inactive” each time.

Regarding `COc1ccc(CO)cc1`, the result in assay [1], in assay [3], in [4], in [5], in assay [7] and in assay [9] was inactive. Also, the Potency result in assay [2], in assay [6], in assay [8] and in [10] was “inactive” throughout.

Consider `CC(C)(C#N)N=NC(C)(C)C#N`, for which the molecule was called inactive in assay [1], in assay [3], in assay [4], in assay [5], in assay [7] and in assay [9]. Moreover, the Potency result in assay [2], in assay [6], in assay [8] and in [10] was “inactive” in each case.
